PubChem BioAssay (NCATS)
“And” between values parts separate entries of the source, which are not always exact repeats. Identical values can stand only once. Records with an inconclusive call do not appear. The source made the active and inactive calls. Unless noted, calls come from the whole dose curve; as a rule, active = well fitted curve in the direction sought with a large enough effect; inconclusive = small, poorly fitted or top-dose-only effect, or another doubt; inactive = no such curve, though single readings can be large; an effect the other way counts as inactive or inconclusive.

Experiments:
[1] = AP1 Signaling Pathway (AID 357; active = well fitted curve in either direction with a large enough effect, not every such curve was filed as active;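 note: ME-180 reporter cells stimulated with EGF at its EC50 level; % is set by controls: 0 for no effect and ±100 for the full control effect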)
In short: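 Beta-lactamase reporter under AP-1 response element, ME-180 background. Stimulus: EC50 EGF. Compound exposure 5 h, 37 °C. Detection: CCF4, 2.5 h RT, 460/530 nm. Values: AC50 from titration.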

[2] = Stat Signaling Pathway (AID 446; active = well fitted curve in either direction with a large enough effect, not every such curve was filed as active;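 note: ME-180 cervical cancer cells given 40 pM IL-6 alongside compound; SIE-controlled beta-lactamase reporter measured as 460/530 nm FRET emission ratio; % is set by controls: 0 for no effect and ±100 for the full control effect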)
In short: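 Emission at 460 and 530 nm (excitation 405 nm) reports SIE-controlled beta-lactamase in ME-180 cells. Cells received compound with 40 pM IL-6 for 5 hrs at 37 C; data scaled between 300 pM IL-6 and 125 nM JAK-inhibitor controls.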

[3] = molecular target: Glucocorticoid receptor (Homo sapiens) (UniProt P04150); assay: GR-EFC Redistribution (AID 451; calls by dose curve; note: potency is the fitted concentration of half-maximal effect); settings: CHO-K1 GR-EFC translocation, beta-gal luminescence, 2 h
In short: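 CHO-K1 cells stably expressing nuclear-localized β-gal enzyme acceptor and GR fused C-terminally to the enzyme donor fragment; ligand-driven nuclear translocation restores β-gal by complementation. Compounds titrated up to 46 uM final, 2 h at 37 °C; luminescence read.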

[4] = molecular target: Mitogen-activated protein kinase 10 (Mus musculus) (UniProt Q61831); assay: JNK3 AlphaScreen Assay (AID 530; active = well fitted curve in either direction with a large enough effect, not every such curve was filed as active;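 note: kinase came from lysate of stimulated human HepG2 cells; signal reports phosphorylation of biotinylated GST-cJun 1-79 at Ser73 with 10 µM ATP; % is set by controls: 0 for no effect and ±100 for the full control effect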)
In short: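 Phosphorylation of biotinylated GST-cJun(1-79) at Ser73 is measured by AlphaScreen proximity luminescence. Enzyme is JNK3 in HepG2 lysates activated with interleukin-1beta and tumor necrosis factor alpha; ATP is 10 uM final.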

[5] = molecular target: 3',5'-cyclic-AMP phosphodiesterase 4B (Homo sapiens) (UniProt Q07343); assay: qHTS Assay for Inhibitors of PDE-IV (AID 607; active = well fitted activation curve with a large enough effect in the main read-out, with a control signal flat, not every such curve was filed as active; note: % of control where 0% means no effect)
In short: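 The readout is membrane depolarisation from a cAMP-sensing CNG channel, detected with a potential dye at ex 535/em 590. Cells were HEK293-derived (endogenous PDE-IV) at 1000 cells/well, titrated up to 22.9 uM final.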

[6] = molecular target: Cytochrome P450 3A4 (Homo sapiens) (UniProt P08684); assay: qHTS Assay for Activators of Cytochrome P450 3A4 (AID 885); note: nearly all actives have a fitted effect of over 65% in size
In short: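 Activators are scored by enhanced luminescence from CYP3A4 conversion of luciferin-PPXE (25uM, equal to KM) to luciferin, after 60 min at RT with an NADPH-regenerating system.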

[7] = qHTS Assay for Lipid Storage Modulators (AID 1519; calls by dose curve); settings: Drosophila S3 cells, BODIPY lipid droplet/cell ratio, laser cytometry, cells loaded with oleic acid
In short: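 Cells seeded at 5,000 per well were treated with compounds over a concentration series and loaded with oleic acid (400 uM, as added). Lipid droplet fluorescence (488 nm excitation, 500-530 nm channel) was read by laser-scanning cytometry and normalized to 20 uM Triacsin C.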

[8] = molecular target: Ubiquitin carboxyl-terminal hydrolase 1 (Homo sapiens) (UniProt O94782); assay: Inhibitors of USP1/UAF1: Pilot qHTS (AID 504865); note: nearly all actives have a fitted effect of over 35% in size; note: potency is the fitted concentration of half-maximal effect
In short: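 USP1/UAF1 complex at 1 nM preincubated 15 min at room temperature with compound, then Ub-Rho substrate added at 150 nM final. Fluorescence (480/540 nm) read kinetically in 50 mM HEPES pH 7.8, 0.5 mM EDTA, 1 mM TCEP, 0.1 mg/ml BSA, 0.01% Tween-20.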

[9] = molecular target: ATP-dependent 6-phosphofructokinase (Trypanosoma brucei brucei) (UniProt O15648); assay: qHTS Assay to Find Inhibitors of T. brucei phosphofructokinase: hit validation (AID 492961);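 note: luminescence reports ADP formed as PFK phosphorylates fructose-6-phosphate with ATP; % is set by controls: 0 for no effect and ±100 for the full control effect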
In short: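 Percent activity derived from corrected luminescence, normalized between 0x and 1x enzyme controls, then fitted to concentration-response curves. Conditions: 1.25 nM PFK, 0.1 mM ATP, 0.5 mM F6P, 45 min RT.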

[10] = molecular target: Luciferin 4-monooxygenase (Photinus pyralis) (UniProt P08659); assay: Biochemical firefly luciferase enzyme assay for NPC (AID 624030);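 note: purified P. pyralis luciferase at 10 nM with luciferin and ATP substrate; 0% = DMSO and -100% = full luciferase inhibition by PTC124 control; nearly all actives have a fitted effect of over 70% in size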
In short: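 Counter-screen for direct inhibition of the luciferase enzyme by approved-drug library compounds, run at 10 nM enzyme in 50 mM Tris acetate (final). Luminescence was read within 5 min of enzyme-buffer addition and normalized to PTC124 versus DMSO (0%).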

[11] = qHTS profiling for inhibitors of Plasmodium falciparum proliferation (AID 504749); note: nearly all actives have a fitted effect of over 60% in size; note: potency is the fitted concentration of half-maximal effect;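 for activity, negative = inhibition: 0% = DMSO vehicle and full inhibition = artemisinin control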; settings: P. falciparum in erythrocytes, SYBR Green DNA, 72 h
In short: (§1)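 Quantitative HTS: compounds pinned into medium, infected erythrocytes added (0.3% parasitemia, 2.5% hematocrit), 72 h culture at 37 C under 5% CO2. Saponin/Triton lysis with SYBR Green I, overnight RT, then fluorescence read.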

[12] = system: C2A; assay: as above; settings: P. falciparum in erythrocytes, SYBR Green DNA, 72 h; series mostly up to 28.7 µM
In short: as §1

[13] = system: CP217; assay: as above; settings: P. falciparum in erythrocytes, SYBR Green DNA, 72 h; series mostly up to 28.7 µM
In short: as §1

[14] = system: CP252; assay: as above; settings: P. falciparum in erythrocytes, SYBR Green DNA, 72 h; series mostly up to 12.8 µM
In short: as §1

[15] = system: CP256; assay: as above; settings: P. falciparum in erythrocytes, SYBR Green DNA, 72 h; series mostly up to 28.7 µM
In short: as §1

[16] = system: CP262; assay: as above; settings: P. falciparum in erythrocytes, SYBR Green DNA, 72 h; series mostly up to 28.7 µM
In short: as §1

[17] = NFAT Signaling Pathway (AID 444; active = well fitted curve in either direction with a large enough effect, not every such curve was filed as active); settings: Jurkat NFAT-bla M1, carbachol, beta-lactamase ratio, 5 h; at 17.2 µM (top of the series)
In short: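 Jurkat cells carrying an NFAT-driven β-lactamase reporter and co-transfected muscarinic M1 receptor were treated with compound plus carbachol (1 uM final, an EC50 level) for 5 h at 37 °C. CCF4 loading followed for 1 h at RT; 460/530 nm ratio gave %activity.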

[18] = molecular target: Glucocorticoid receptor (Homo sapiens) (UniProt P04150); assay: GR-GFP Redistribution (AID 450;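 active = compounds whose dose series gives a full or clear partial fitted curve of increased nuclear translocation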; note: potency is the fitted concentration of half-maximal effect); settings: U2OS GR-GFP nuclear translocation, laser cytometry, 2 h
[19] = molecular target: Cytochrome P450 1A2 (Homo sapiens) (UniProt P05177); assay: p450-cyp1a2 (AID 410; calls by dose curve;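 note: -100% = full effect of reference inhibitor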)
In short: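 Luminescent demethylation readout: Luciferin-ME (100uM, equal to Km) turned over by 20nM CYP1A2 for 60 min at room temperature after NADPH regeneration addition, following 10 min compound preincubation. Normalization used 57 uM furafylline as full inhibition.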

[20] = molecular target: Cytochrome P450 3A4 (Homo sapiens) (UniProt P08684); assay: qHTS Assay for Inhibitors and Substrates of Cytochrome P450 3A4 (AID 884); note: nearly all actives have a fitted effect of over 50% in size; note: potency is the fitted concentration of half-maximal effect
In short: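 Luminescent readout of luciferin produced by CYP3A4 (20 nM) dealkylation of Luciferin-PPXE, 25 uM (its KM). NADPH-driven reaction ran 60 min at RT after 10 min compound preincubation; data scaled to 57 uM ketoconazole as 100% inhibition.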

[21] = measured here: cell count channel max response
[22] = measured here: lipid channel max response
[23] = at 12.8 µM (top of the series), parasite line A
[24] = at 12.8 µM (top of the series), parasite line B
[25] = at 28.7 µM (top of the series), parasite line A
[26] = at 28.7 µM (top of the series), parasite line B

Glucocorticoid receptor (Homo sapiens), sequence (P04150 whole entry, looked up, the tested form may be a part): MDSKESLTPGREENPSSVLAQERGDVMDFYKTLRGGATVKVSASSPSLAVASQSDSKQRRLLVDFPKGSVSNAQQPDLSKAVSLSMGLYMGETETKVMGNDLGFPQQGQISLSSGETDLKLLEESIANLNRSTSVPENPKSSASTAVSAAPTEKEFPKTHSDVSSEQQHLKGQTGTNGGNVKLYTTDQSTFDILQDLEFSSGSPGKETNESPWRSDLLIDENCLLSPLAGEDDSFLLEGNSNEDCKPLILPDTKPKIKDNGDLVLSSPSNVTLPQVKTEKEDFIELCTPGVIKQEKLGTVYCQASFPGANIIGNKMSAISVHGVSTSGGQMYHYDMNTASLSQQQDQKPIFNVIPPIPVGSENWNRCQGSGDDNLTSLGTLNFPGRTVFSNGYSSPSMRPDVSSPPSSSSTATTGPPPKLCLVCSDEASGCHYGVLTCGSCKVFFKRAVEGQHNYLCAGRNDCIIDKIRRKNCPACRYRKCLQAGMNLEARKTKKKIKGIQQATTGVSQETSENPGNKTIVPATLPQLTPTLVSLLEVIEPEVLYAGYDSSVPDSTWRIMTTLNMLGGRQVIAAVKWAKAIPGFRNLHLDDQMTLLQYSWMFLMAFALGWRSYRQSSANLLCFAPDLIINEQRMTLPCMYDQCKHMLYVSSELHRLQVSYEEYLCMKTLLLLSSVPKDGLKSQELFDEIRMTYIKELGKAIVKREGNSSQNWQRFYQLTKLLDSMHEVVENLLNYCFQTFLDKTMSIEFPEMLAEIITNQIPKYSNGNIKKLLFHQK
3',5'-cyclic-AMP phosphodiesterase 4B (Homo sapiens), sequence (Q07343 whole entry, looked up): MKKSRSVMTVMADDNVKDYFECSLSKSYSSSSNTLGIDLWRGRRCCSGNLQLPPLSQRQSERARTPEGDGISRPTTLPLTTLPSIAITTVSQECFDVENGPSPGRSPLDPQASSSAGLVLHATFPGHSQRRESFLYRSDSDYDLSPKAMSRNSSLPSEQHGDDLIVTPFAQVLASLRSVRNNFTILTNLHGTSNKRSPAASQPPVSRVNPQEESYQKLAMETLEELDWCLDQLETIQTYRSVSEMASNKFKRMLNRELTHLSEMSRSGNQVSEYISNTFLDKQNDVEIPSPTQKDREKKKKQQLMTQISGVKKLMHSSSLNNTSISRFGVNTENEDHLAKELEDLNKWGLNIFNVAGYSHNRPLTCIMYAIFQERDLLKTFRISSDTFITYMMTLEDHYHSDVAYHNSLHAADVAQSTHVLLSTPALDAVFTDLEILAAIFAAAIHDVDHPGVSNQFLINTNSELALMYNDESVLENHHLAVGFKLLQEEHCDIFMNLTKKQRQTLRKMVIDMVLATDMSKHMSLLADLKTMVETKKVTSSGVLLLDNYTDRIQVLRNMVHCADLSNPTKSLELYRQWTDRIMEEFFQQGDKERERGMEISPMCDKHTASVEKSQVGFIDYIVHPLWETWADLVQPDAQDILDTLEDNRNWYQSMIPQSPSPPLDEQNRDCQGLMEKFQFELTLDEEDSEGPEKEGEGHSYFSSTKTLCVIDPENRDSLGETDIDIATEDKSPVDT
Cytochrome P450 3A4 (Homo sapiens), sequence (P08684 whole entry, looked up): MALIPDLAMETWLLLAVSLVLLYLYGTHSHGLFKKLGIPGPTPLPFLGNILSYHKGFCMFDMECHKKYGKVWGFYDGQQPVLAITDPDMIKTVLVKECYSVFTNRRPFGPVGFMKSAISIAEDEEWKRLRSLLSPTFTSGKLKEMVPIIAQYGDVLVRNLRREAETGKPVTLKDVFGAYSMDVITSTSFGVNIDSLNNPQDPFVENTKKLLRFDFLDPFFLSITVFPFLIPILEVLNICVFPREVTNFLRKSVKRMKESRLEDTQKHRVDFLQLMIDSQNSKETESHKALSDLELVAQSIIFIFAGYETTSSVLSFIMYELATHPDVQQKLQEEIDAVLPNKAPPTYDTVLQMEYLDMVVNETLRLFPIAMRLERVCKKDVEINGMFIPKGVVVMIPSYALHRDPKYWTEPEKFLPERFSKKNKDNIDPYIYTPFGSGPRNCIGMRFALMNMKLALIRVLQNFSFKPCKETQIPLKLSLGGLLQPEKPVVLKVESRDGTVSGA
ATP-dependent 6-phosphofructokinase (Trypanosoma brucei brucei), sequence (O15648 whole entry, looked up): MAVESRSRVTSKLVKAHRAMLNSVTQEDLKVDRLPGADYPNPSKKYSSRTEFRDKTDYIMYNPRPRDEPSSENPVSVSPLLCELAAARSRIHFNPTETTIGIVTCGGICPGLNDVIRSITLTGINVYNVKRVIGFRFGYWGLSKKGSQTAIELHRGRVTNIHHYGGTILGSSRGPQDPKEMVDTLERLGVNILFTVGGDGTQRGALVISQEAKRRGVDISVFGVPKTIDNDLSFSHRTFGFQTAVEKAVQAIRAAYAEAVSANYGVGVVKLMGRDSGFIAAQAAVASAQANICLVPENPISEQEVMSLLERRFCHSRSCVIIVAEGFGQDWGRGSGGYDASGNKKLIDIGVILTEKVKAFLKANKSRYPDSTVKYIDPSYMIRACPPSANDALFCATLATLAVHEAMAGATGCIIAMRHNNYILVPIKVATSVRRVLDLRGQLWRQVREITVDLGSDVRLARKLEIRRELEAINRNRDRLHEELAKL
Ubiquitin carboxyl-terminal hydrolase 1 (Homo sapiens), sequence (O94782 whole entry, looked up): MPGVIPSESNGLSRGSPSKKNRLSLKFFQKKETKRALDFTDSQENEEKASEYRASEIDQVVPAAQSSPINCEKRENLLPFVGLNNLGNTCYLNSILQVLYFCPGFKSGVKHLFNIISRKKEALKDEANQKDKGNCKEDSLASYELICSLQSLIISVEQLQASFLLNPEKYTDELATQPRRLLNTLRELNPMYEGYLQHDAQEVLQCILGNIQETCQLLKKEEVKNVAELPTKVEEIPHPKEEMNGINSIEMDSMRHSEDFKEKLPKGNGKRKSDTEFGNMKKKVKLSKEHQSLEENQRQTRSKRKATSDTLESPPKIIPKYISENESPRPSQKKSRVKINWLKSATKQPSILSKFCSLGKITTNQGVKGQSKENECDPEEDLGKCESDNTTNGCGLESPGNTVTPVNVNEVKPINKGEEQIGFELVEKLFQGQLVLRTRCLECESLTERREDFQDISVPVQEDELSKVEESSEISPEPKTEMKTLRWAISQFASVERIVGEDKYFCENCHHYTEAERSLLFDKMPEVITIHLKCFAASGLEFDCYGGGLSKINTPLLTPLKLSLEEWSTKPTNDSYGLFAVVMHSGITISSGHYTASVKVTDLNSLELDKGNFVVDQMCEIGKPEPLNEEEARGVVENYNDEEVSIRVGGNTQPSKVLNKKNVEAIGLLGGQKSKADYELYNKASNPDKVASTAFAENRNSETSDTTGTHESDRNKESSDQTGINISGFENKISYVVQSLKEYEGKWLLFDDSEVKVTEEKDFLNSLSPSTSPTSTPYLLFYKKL
Luciferin 4-monooxygenase (Photinus pyralis), sequence (P08659 whole entry, looked up): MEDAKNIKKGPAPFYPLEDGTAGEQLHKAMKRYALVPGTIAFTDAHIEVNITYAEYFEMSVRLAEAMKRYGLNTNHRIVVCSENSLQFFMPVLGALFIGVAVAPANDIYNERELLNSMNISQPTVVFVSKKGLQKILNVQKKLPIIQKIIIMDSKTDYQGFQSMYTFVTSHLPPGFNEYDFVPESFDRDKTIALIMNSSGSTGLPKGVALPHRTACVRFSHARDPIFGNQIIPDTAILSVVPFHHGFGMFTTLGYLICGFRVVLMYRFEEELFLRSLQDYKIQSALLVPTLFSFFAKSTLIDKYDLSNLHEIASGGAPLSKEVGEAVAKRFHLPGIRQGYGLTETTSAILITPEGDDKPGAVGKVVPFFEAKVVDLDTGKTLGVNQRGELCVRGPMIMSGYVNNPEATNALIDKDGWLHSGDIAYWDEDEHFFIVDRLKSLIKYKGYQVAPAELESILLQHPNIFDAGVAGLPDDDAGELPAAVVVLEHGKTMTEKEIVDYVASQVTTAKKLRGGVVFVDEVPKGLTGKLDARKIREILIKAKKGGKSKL
Cytochrome P450 1A2 (Homo sapiens), sequence (P05177 whole entry, looked up): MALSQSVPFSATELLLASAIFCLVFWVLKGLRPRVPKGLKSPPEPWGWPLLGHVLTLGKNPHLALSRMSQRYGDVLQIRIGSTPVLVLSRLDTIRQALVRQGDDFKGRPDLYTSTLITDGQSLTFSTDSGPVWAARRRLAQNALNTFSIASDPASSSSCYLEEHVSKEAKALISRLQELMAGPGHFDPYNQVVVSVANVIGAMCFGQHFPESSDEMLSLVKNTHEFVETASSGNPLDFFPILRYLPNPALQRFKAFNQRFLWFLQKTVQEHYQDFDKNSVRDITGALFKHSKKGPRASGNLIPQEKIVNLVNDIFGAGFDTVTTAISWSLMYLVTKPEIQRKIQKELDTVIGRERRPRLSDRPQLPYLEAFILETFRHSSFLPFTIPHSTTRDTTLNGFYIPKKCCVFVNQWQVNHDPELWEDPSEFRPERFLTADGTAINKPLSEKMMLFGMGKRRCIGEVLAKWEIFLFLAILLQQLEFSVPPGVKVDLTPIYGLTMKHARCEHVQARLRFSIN

CN1CC[C@]2(C)c3cc(O)ccc3N(C)[C@@H]12
outcome [1]: inactive
outcome [2]: inactive
Potency [3]: > 46 µM (inactive) and > 20.6 µM (inactive)
outcome [4]: inactive
Potency [5]: inactive
Potency [6]: inactive
activity change, negative = inhibition ([7]; at 25.7 µM (top of the series)): -1.57% (inactive)
max response [7, 21]: -15.4%
max response [7, 22]: -17.5%
Potency [8]: 2.82 µM (active)

O=c1ccc2cc(O[C@H]3O[C@@H](CO)[C@@H](O)[C@@H](O)[C@@H]3O)c(O)cc2o1
Potency [3]: > 20.6 µM (inactive)
outcome [4]: inactive
Potency [5]: inactive
activity change, negative = inhibition ([7]; at 25.7 µM (top of the series)): -1.03% (inactive)
max response [7, 21]: 1.01%
max response [7, 22]: 0.833%
Potency [9]: inactive
Potency [8]: inactive
Potency [10]: inactive
activity, negative = inhibition [11, 23]: 3.87% (inactive)
activity, negative = inhibition [11, 24]: -4.9% (inactive)
Potency [12]: inactive
Potency [13]: inactive
Potency [14]: inactive
Potency [15]: inactive
Potency [16]: inactive

C[C@H]1CC[C@@]2(NC1)O[C@@H]1C[C@H]3[C@@H]4CC=C5C[C@@H](O)CC[C@]5(C)[C@@H]4CC[C@]3(C)[C@@H]1[C@@H]2C
activity change, negative = inhibition [17]: 7.82% (inactive)
outcome [2]: inactive
Potency [3]: > 20.6 µM (inactive)
Potency [5]: inactive
activity change, negative = inhibition ([7]; at 25.7 µM (top of the series)): -1.61% (inactive)
max response [7, 21]: 0.522%
max response [7, 22]: -7.85%
Potency [8]: inactive

Clc1ccc([C@@H](OCCN2CCCCC2)c2ccccc2)cc1
activity change, negative = inhibition [17]: -74.4% (active)
outcome [2]: inactive
Potency [18]: > 20.6 µM (inactive)
Potency [3]: > 20.6 µM (inactive)
outcome [4]: inactive
activity change, negative = inhibition ([7]; at 25.7 µM (top of the series)): -2.71% (inactive)
max response [7, 21]: -5.28%
max response [7, 22]: -7.74%
Potency [9]: inactive
Potency [10]: inactive
activity, negative = inhibition [11, 23]: -2.83% (inactive)
activity, negative = inhibition [11, 24]: -13.1% (inactive)
Potency [12]: inactive
Potency [13]: inactive
Potency [14]: inactive
Potency [15]: inactive
Potency [16]: inactive

CC(C)(C)NC[C@H](O)c1cc(Cl)c(N)c(Cl)c1
outcome [1]: inactive
activity change, negative = inhibition [17]: -7.65% (inactive)
outcome [2]: inactive
outcome [4]: inactive
Potency [5]: inactive
activity change, negative = inhibition ([7]; at 25.7 µM (top of the series)): -0.0671% (inactive)
max response [7, 21]: 1.84%
max response [7, 22]: 2.72%
Potency [8]: inactive

COc1cc(N)c(Cl)cc1C(=O)N[C@@H]1CN2CCC1CC2
Potency [19]: inactive
Potency [18]: > 46 µM (inactive)
Potency [3]: > 46 µM (inactive)
Potency [5]: inactive
activity change, negative = inhibition ([7]; at 57.5 µM (top of the series)): 7.47% (inactive)
max response [7, 21]: 3.73%
max response [7, 22]: 7.11%
Potency [9]: inactive
Potency [10]: inactive
activity, negative = inhibition [11, 25]: -0.396% (inactive)
activity, negative = inhibition [11, 26]: 5.5% (inactive)
Potency [12]: inactive
Potency [13]: inactive
Potency [14]: inactive
Potency [15]: inactive
Potency [16]: inactive

C=C[C@H]1CN2CCC1C[C@@H]2C(O)c1ccnc2ccccc12 (some centres not stated)
Potency [20]: inactive
activity change, negative = inhibition ([7]; at 57.5 µM (top of the series)): 7.24% (inactive)
max response [7, 21]: 20.2%
max response [7, 22]: 27.5%
Potency [8]: inactive

CCS(=O)CCSP(=O)(OC)OC (configuration not stated)
activity change, negative = inhibition ([7]; at 57.5 µM (top of the series)): -0.0729% (inactive)
max response [7, 21]: 0.72%
max response [7, 22]: 3.47%
Potency [8]: inactive

C[C@]1(C(=O)O)CCC[C@]2(C)c3cc(O)ccc3CC[C@@H]12
Potency [20]: inactive
activity change, negative = inhibition ([7]; at 57.5 µM (top of the series)): -6.36% (inactive)
max response [7, 21]: -21.1%
max response [7, 22]: -24.8%
Potency [8]: inactive

CNC(C)[C@@H](O)c1ccccc1 (some centres not stated)
Potency [20]: inactive
activity change, negative = inhibition ([7]; at 57.5 µM (top of the series)): -6.91% (inactive)
max response [7, 21]: 19.3%
max response [7, 22]: 12.8%
Potency [9]: inactive
Potency [10]: inactive
activity, negative = inhibition [11, 25]: -2.9% (inactive)
activity, negative = inhibition [11, 26]: -5.29% (inactive)
Potency [12]: inactive
Potency [13]: inactive
Potency [14]: inactive
Potency [15]: inactive
Potency [16]: inactive

COC1=CC23CCCN2CCc2cc4c(cc2C3C1O)OCO4 (configuration not stated)
Potency [20]: 31.6 µM (active)
Potency [6]: inactive
activity change, negative = inhibition ([7]; at 57.5 µM (top of the series)): 15.3% (inactive)
max response [7, 21]: 26.5%
max response [7, 22]: 52.2%
Potency [8]: inactive

CC(C)Nc1nc(Cl)nc(NC(C)C)n1
Potency [20]: inactive
activity change, negative = inhibition ([7]; at 57.5 µM (top of the series)): 3.35% (inactive)
max response [7, 21]: 5.6%
max response [7, 22]: 10.8%
Potency [8]: inactive

CNC(=O)Oc1ccc2c(c1)[C@@]1(C)CCN(C)C1N2C (some centres not stated)
activity change, negative = inhibition ([7]; at 57.5 µM (top of the series)): 4.58% (inactive)
max response [7, 21]: 3.75%
max response [7, 22]: 14.3%
Potency [8]: inactive

C[C@]12CCC(=O)C=C1CCc1ccc(O)cc12
Potency [20]: 25.1 µM (active)
Potency [6]: inactive
activity change, negative = inhibition ([7]; at 57.5 µM (top of the series)): -0.872% (inactive)
max response [7, 21]: -10.5%
max response [7, 22]: -4.41%
Potency [8]: inactive

CCC(C)C1O[C@]2(C=CC1C)CC1CC(C/C=C(\C)[C@H](OC3CC(OC)C(O[C@H]4CC(OC)[C@@H](O)C(C)O4)C(C)O3)[C@@H](C)/C=C/C=C3\COC4C(O)C(C)=C[C@H](C(=O)O1)[C@@]34O)O2 (some centres not stated)
Potency [20]: inactive
activity change, negative = inhibition ([7]; at 57.5 µM (top of the series)): -5.38% (inactive)
max response [7, 21]: -1.86%
max response [7, 22]: -6.99%
Potency [9]: inactive
Potency [10]: inactive
Potency ([11]; parasite line A): 4.47 µM (active)
Potency ([11]; parasite line B): 8.91 µM (active)
Potency [12]: 12.6 µM (active)
Potency [13]: 10 µM (active)
Potency [14]: 11.2 µM (active)
Potency [15]: 6.31 µM (active)
Potency [16]: inactive
